Measurements as given in PubChem BioAssay (NCATS).
Results filed as inconclusive are left out. Active and inactive are the calls of the source. The call rests on the fitted dose curve; in most records, active means well fitted cell-killing curve with a large enough effect; inconclusive means small, poorly fitted or top-dose-only effect, or effect the other way; inactive means no such curve, though single readings can be large or run the other way.

Test: Quantitative High-Throughput drug screen in 47 multiple myeloma cell lines against the NCATS MIPE library collection: EJM_DSMZ cell viability assay (AID 1918926; further: nearly all actives have a fitted effect of over 30% in size)
Settings: EJM myeloma cell viability, CellTiter-Glo ATP, 48 h; series mostly up to 45.8 µM; viability, % of control: at the top concentration
Excerpt: PI: Beverly A. Mock Ph.D.
Laboratory of Cancer Biology and Genetics,
Center for Cancer Research, National Cancer Institute,
National Institute of Health, Bethesda, Maryland
Drug resistance and disease progression are common in multiple myeloma (MM) patients, underscoring the need for new therapeutic combinations. […] We hypothesized that effective combinations would reduce MYC expression and enhance p16 activity. […] These preclinical data identify potentially useful drug combinations for evaluation in drug-resistant MM and reveal potential mechanisms of combined drug sensitivity.
Described herein is the primary MIPE qHTS used to cherrypick compounds. Validated compounds were then further tested for potential synergistic activiy.
[1] Peat TJ, Gaikwad SM, Dubois W, Gyabaah-Kessie N, Zhang S, Gorjifard S, Phyo Z, Andres M, Hughitt VK, Simpson RM, Miller MA, Girvin AT, Taylor A, Williams D, D'Antonio N, Zhang Y, Rajagopalan A, Flietner E, Wilson K, Zhang X, Shinn P, Klumpp-Thomas C, McKnight C, Itkin Z, Chen L, Kazandijian D, Zhang J, Michalowski AM, Simmons JK, Keats J, Thomas CJ, Mock BA. Drug combinations identified by high-throughput screening promote cell cycle transition and upregulate Smad pathways in myeloma. Cancer Lett. 2023 Aug 1;568:216284. doi: 10.1016/j.canlet.2023.216284. Epub 2023 Jun 24. PMID: 37356470; PMCID: PMC10408729.
SEQUENCE No. (e.g., 1, 2, 3, etc.); […] (e.g., Cells, Incubation, Reagent, etc.); VALUE and DESCRIPTION.
1; Cells; 5 uL; white, solid bottom 1536-well Greiner assay plate.
2; Compounds; 23 nL; Kalypsis pin tool (Wako USA) equipped with a 1536-well pin head to transfer to the assay plates.
3; Incubation; 48 hours; 37C incubation.
4; Reagent;5uL; CellTiter Glo (Promega).
5; Detector; 425V; Luminescence; Viewlux PerkinElmer.
NOTES (numbers refer to Sequence numbers above)
1. The cell-based screening methods employed in this study were like those previously published. Briefly, the corresponding myeloma cell lines were screened in 1,536-well plates with 500 cells, 5-uL per well for inhibition of cell viability (assessed by measuring ATP levels with CellTiterGlo).
2. NCATS MIPE 4.0 library of approved and investigational drugs were added using the Kalypsis pin tool. Wells treated with DMSO only for 100% viability and media only wells for 0% viability were used as controls.
3. The assay plates were covered and incubated for 48 hours in a 37C, 5% CO2 incubator with controlled humidity.
4. After 48 hours, CellTilter-GloTM luminescent substrate mix (Promega) reagent was added to the assay plate and plates we incubated for 5 min at room temperature.
5. Signal was measured as median relative luminescence units on a ViewLux (PerkinElmer) multiplate reader.
[1] Heske CM, Davis MI, Baumgart JT, Wilson K, Gormally MV, Chen L, Zhang X, Ceribelli M, Duveau DY, Guha R, Ferrer M, Arnaldez FI, Ji J, Tran HL, Zhang Y, Mendoza A, Helman LJ, Thomas CJ. Matrix Screen Identifies Synergistic Combination of PARP Inhibitors and Nicotinamide Phosphoribosyltransferase (NAMPT) Inhibitors in Ewing Sarcoma. Clin Cancer Res. 2017 Dec 1;23(23):7301-7311. doi: 10.1158/1078-0432.CCR-17-1121. Epub 2017 Sep 12. PMID: 28899971; PMCID: PMC6636827.
Potency means the concentration at half of the fitted maximal effect.

| SMILES | viability, % of control | Potency |
| --- | --- | --- |
| O=C(O)CCCc1c[nH]c2ccccc12 | 99.4% (inactive) |  |
| COc1cccc2nc(-c3cccs3)nc(NN3C(=O)C=C(C)C3=O)c12 |  | 0.296 µM (active) |
| COc1cccc(-c2ccc(NC(=O)C3=C(C(=O)O)CCC3)c(F)c2)c1 | 95.7% (inactive) |  |
| Nc1cccc(-c2cc3c(Oc4cccc(O)c4)ncnc3[nH]2)c1 |  | 16.6 µM (active) |
| C[C@H]1C[C@@H]2[C@@H]([C@@H](O)C[C@@]3(C)[C@H]2CC[C@]3(O)C(=O)CO)[C@@]2(C)C=CC(=O)C=C12 | 86.4% (inactive) |  |
| CC(NCc1ccc2c(c1)nc(NC(=O)c1ccc(-c3cn[nH]c3)s1)n2CC(C)(C)O)C(C)(C)C (stereo not given) |  | 0.372 µM (active) |
| CNC(=O)c1cc(Oc2ccc(NC(=O)Nc3cc(C(C)(C)C)nn3-c3ccc4ncccc4c3)c(F)c2)ccn1 |  | 6.62 µM (active) |
| Cn1cc(-c2ccncc2)c(-c2ccc(OCc3ccc4ccccc4n3)cc2)n1 |  | 14.8 µM (active) |
| CN(C)Cc1c(C(=O)NCCOc2ccc(C(=O)NO)cc2)oc2ccccc12 |  | 1.87 µM (active) |
| CCOc1cc2ncc(C#N)c(Nc3ccc(F)c(Cl)c3)c2cc1NC(=O)C=CCN(C)C |  | 5.9 µM (active) |
| Cn1c(=O)n(-c2ccc(C(C)(C)C#N)cc2)c2c3cc(-c4cnc5ccccc5c4)ccc3ncc21 |  | 0.833 µM (active) |
| Cc1nc(N)ncc1-c1nc(N2CCOCC2)c2sc(C(C)(C)O)cc2n1 |  | 1.48 µM (active) |
| OCCCNc1cc(-c2ccnc(Nc3cccc(Cl)c3)n2)ccn1 |  | 0.118 µM (active) |
| COc1cc2ncnc(Nc3ccc(F)c(Cl)c3)c2cc1NC(=O)C=CCN1CCCCC1 |  | 20.9 µM (active) |
| C=CC(=O)Nc1cc2c(Nc3ccc(F)c(Cl)c3)ncnc2cc1C#CC(C)(C)N1CCN(C)CC1 |  | 2.09 µM (active) |
| O=c1[nH]nc(Sc2ncc([N+](=O)[O-])s2)n1-c1ccc2c(c1)OCCO2 |  | 2.96 µM (active) |
| O=C(Nc1cc(C(F)(F)F)cc(C(F)(F)F)c1)c1cc(Cl)ccc1O |  | 1.48 µM (active) |
| CC1(O)CC(c2nc(-c3ccc4ccc(-c5ccccc5)nc4c3)c3c(N)nccn23)C1 (stereo not given) |  | 6.62 µM (active) |
| Cc1ccc2nc(NC(=O)CSc3nc4c(c(=O)n3-c3ccccc3)SCC4)sc2c1 |  | 6.62 µM (active) |
| O=C(O)CO.[NH2-].[NH2-].[Pt+2] | 119% (inactive) |  |

| SMILES | viability, % of control | Potency |
| --- | --- | --- |
| O=C(Nc1cn[nH]c1-c1nc2ccc(CN3CCOCC3)cc2[nH]1)NC1CC1 |  | 1.87 µM (active) |
| CC[C@H](CO)Nc1nc(NCc2ccccc2)c2ncn(C(C)C)c2n1 |  | 26.4 µM (active) |
| COC(=O)C1=C(C)NC(C)=C(C(=O)OCCN2CCN(C(c3ccccc3)c3ccccc3)CC2)C1c1cccc([N+](=O)[O-])c1 (stereo not given) | 105% (inactive) |  |
| Cc1ccc(C(=O)Nc2cccc(C(F)(F)F)c2)cc1-c1ccc2nc(NCCN3CCOCC3)ncc2c1 |  | 16.6 µM (active) |
| CC[C@@H]1C(=O)N(C)c2cnc(Nc3ccc(C(=O)NC4CCN(C)CC4)cc3OC)nc2N1C1CCCC1 |  | 3.72 µM (active) |
| O=C(NC1CCNCC1)c1[nH]ncc1NC(=O)c1c(Cl)cccc1Cl |  | 0.105 µM (active) |
| CCCCCN(CCC12CC3CC(CC(C3)C1)C2)C(=O)NCCCc1ccncc1 |  | 23.5 µM (active) |
| Nc1ccc(C(=O)c2cc3c(ccc4ccccc43)[nH]2)cc1 |  | 4.18 µM (active) |
| CC(C)c1ccc(Cn2ccc3c4c(N)nc(NC5CC5)nc4ccc32)cc1 |  | 14.8 µM (active) |
| CCS(=O)(=O)c1cccc(-c2cc(C(=O)NC3CCN(C)CC3)c(C)c3[nH]c4ncc(C)cc4c23)c1 |  | 2.64 µM (active) |
| O=C1CCC[C@@H]2[C@H]3CCC[N+]4([O-])CCC[C@@H](CN12)[C@@H]34 (stereo not given in full) | 95.9% (inactive) |  |
| Nc1nccc(Oc2ccc(NC(=O)c3c[nH]cc(-c4ccc(F)cc4)c3=O)cc2F)c1Cl |  | 5.9 µM (active) |
| O=C(O)Cn1nnc(-c2cc(N3CCC(Oc4cc(F)ccc4Br)CC3)no2)n1 | 110% (inactive) |  |
| Cn1cncc1[C@@](N)(c1ccc(Cl)cc1)c1ccc2c(c1)c(-c1cccc(Cl)c1)cc(=O)n2C |  | 14.8 µM (active) |
| Cc1ccc(C(N)=O)cc1Nc1nccc(-c2cn(C(C)C)c3cnccc23)n1 |  | 7.43 µM (active) |
| C#Cc1cccc(Nc2ncnc3cc(OC)c(OCCCCCCC(=O)NO)cc23)c1 |  | 0.469 µM (active) |
| COc1ccc(-n2nc(C(N)=O)c3c2C(=O)N(c2ccc(N4CCCCC4=O)cc2)CC3)cc1 | 105% (inactive) |  |
| O=C(CCCCCCC(=O)Nc1ccc([C@H]2O[C@@H](CSc3nc(-c4ccccc4)c(-c4ccccc4)o3)C[C@@H](c3ccc(CO)cc3)O2)cc1)NO |  | 13.2 µM (active) |
| COc1cc2c(Oc3ccc(-c4cnc(Nc5ccc(F)cc5)n(C)c4=O)cc3F)ccnc2cc1OCCCN1CCOCC1 |  | 18.7 µM (active) |
| C=CC(=O)Nc1cc2c(Nc3ccc(F)c(Cl)c3)ncnc2cc1OCCCN1CCOCC1 |  | 7.43 µM (active) |
